Laboratory results published in the supplement of paper PMC13380429.

Legend:
[1] = test system: Vero E6 infected with SARS-CoV-2; assay: morphology score (similarity to uninfected cells); higher = more like uninfected cells; conditions: 24 h
[2] = test system: Vero E6 infected with SARS-CoV-2; assay: SARS-CoV-2 infection rate relative to infected DMSO; higher = more infection, active = 60 or less; conditions: 24 h
[3] = test system: Vero E6 infected with SARS-CoV-2; assay: inhibition of SARS-CoV-2 cytopathic effect; higher = more antiviral protection, active = above 15; conditions: 48 h

CCOC(=O)Nc1nc2ccccc2[nH]1 [lobendazole] (10 µM)
0.0965: morphology score [1]
inactive: SARS-CoV-2 infection rate [2] 101%

CC(C)(Oc1ccc(Cl)cc1)C(=O)N1CSCC1C(=O)O (configuration not stated) [timofibrate]
inactive: inhibition of SARS-CoV-2 cytopathic effect ([3]; 1 nM) 1.85% | inhibition of SARS-CoV-2 cytopathic effect ([3]; 8.33 nM) 4.22% | inhibition of SARS-CoV-2 cytopathic effect ([3]; 100 nM) 2.73% | inhibition of SARS-CoV-2 cytopathic effect ([3]; 833.33 nM) -9.25% | inhibition of SARS-CoV-2 cytopathic effect ([3]; 10000 nM) 3.42%

COCCCOc1ccnc(C[S+]([O-])c2nc3ccccc3[nH]2)c1C (configuration not stated) [rabeprazole]
inactive: inhibition of SARS-CoV-2 cytopathic effect ([3]; 1 nM) -0.56% | inhibition of SARS-CoV-2 cytopathic effect ([3]; 8.33 nM) -0.31% | inhibition of SARS-CoV-2 cytopathic effect ([3]; 100 nM) 2.14%

CCO[C@@H]1OC(=O)C[C@@H]1NC(=O)[C@@H]1CCCN1C(=O)[C@@H](NC(=O)c1ccc(N)c(Cl)c1)C(C)(C)C (10 µM)
0.0386: morphology score [1]
inactive: SARS-CoV-2 infection rate [2] 116%

C/C1=C/C[C@@H](/C(C)=C/c2csc(C)n2)OC(=O)C[C@H](O)C(C)(C)C(=O)[C@H](C)[C@@H](O)[C@@H](C)CCC1 [epothilone-D] (0.833333 µM)
-0.105: morphology score [1]
inactive: SARS-CoV-2 infection rate [2] 107%

O[C@H]1[C@H](O)[C@@H](O)CN2CC[C@H](O)[C@H]12 [castanospermine]
inactive: inhibition of SARS-CoV-2 cytopathic effect ([3]; 1 nM) 0.15% | inhibition of SARS-CoV-2 cytopathic effect ([3]; 8.33 nM) 1.99% | inhibition of SARS-CoV-2 cytopathic effect ([3]; 100 nM) 1.25% | inhibition of SARS-CoV-2 cytopathic effect ([3]; 833.33 nM) 1.7% | inhibition of SARS-CoV-2 cytopathic effect ([3]; 10000 nM) 2.28%

Cn1c2c(c3ccccc31)CCNCC2 (10 µM)
0.0193: morphology score [1]
inactive: SARS-CoV-2 infection rate [2] 103%

O=C(c1ccc(F)cc1)C1CCN(CCCCc2ccccc2)CC1 [4-(4-fluorobenzoyl)-1-(4-phenylbutyl)-piperidine]
inactive: inhibition of SARS-CoV-2 cytopathic effect ([3]; 1 nM) -4.06% | inhibition of SARS-CoV-2 cytopathic effect ([3]; 8.33 nM) -1.58% | inhibition of SARS-CoV-2 cytopathic effect ([3]; 100 nM) -0.19% | inhibition of SARS-CoV-2 cytopathic effect ([3]; 833.33 nM) 1.25% | inhibition of SARS-CoV-2 cytopathic effect ([3]; 10000 nM) -4.47%

Sc1nc2ccccc2s1 [benzo[d]thiazole-2(3H)-thione]
inactive: inhibition of SARS-CoV-2 cytopathic effect ([3]; 1 nM) -1.3% | inhibition of SARS-CoV-2 cytopathic effect ([3]; 8.33 nM) 0.55% | inhibition of SARS-CoV-2 cytopathic effect ([3]; 100 nM) -0.47%

CCc1cc(C(C)=O)c(O)cc1OCCCCCC(C)(C)c1nn[nH]n1
inactive: inhibition of SARS-CoV-2 cytopathic effect ([3]; 1 nM) -2.28% | inhibition of SARS-CoV-2 cytopathic effect ([3]; 8.33 nM) 0.23% | inhibition of SARS-CoV-2 cytopathic effect ([3]; 100 nM) 0.43%

CCC1=C(C)CN(C(=O)NCCc2ccc(S(=O)(=O)NC(=O)N[C@H]3CC[C@H](C)CC3)cc2)C1=O [glimepiride]
inactive: inhibition of SARS-CoV-2 cytopathic effect ([3]; 1 nM) -3.26% | inhibition of SARS-CoV-2 cytopathic effect ([3]; 8.33 nM) -2.65% | inhibition of SARS-CoV-2 cytopathic effect ([3]; 100 nM) -2.4%

Fc1ccc(C(OCCN2CCN(CCCc3ccccc3)CC2)c2ccc(F)cc2)cc1 [vanoxerine]
inactive: inhibition of SARS-CoV-2 cytopathic effect ([3]; 1 nM) -2.38% | inhibition of SARS-CoV-2 cytopathic effect ([3]; 8.33 nM) -0.72% | inhibition of SARS-CoV-2 cytopathic effect ([3]; 100 nM) 2.06% | inhibition of SARS-CoV-2 cytopathic effect ([3]; 833.33 nM) -3.95% | inhibition of SARS-CoV-2 cytopathic effect ([3]; 10000 nM) -11.6%

C=C(CC)C(=O)c1ccc(OCC(=O)O)c(Cl)c1Cl [etacrynic-acid] (10 µM)
-0.0164: morphology score [1]
inactive: SARS-CoV-2 infection rate [2] 98.5%

O=C(O)c1cc(/N=N/c2ccc(O)c(C(=O)O)c2)ccc1O [olsalazine]
inactive: inhibition of SARS-CoV-2 cytopathic effect ([3]; 1 nM) 1.15% | inhibition of SARS-CoV-2 cytopathic effect ([3]; 8.33 nM) 2.03% | inhibition of SARS-CoV-2 cytopathic effect ([3]; 100 nM) 0.75% | inhibition of SARS-CoV-2 cytopathic effect ([3]; 833.33 nM) 2.78% | inhibition of SARS-CoV-2 cytopathic effect ([3]; 10000 nM) 1.21%

CCC[C@H](N[C@@H](C)C(=O)N1[C@H](C(=O)O)C[C@@H]2CCCC[C@@H]21)C(=O)OCC [perindopril]
inactive: inhibition of SARS-CoV-2 cytopathic effect ([3]; 1 nM) -0.73% | inhibition of SARS-CoV-2 cytopathic effect ([3]; 8.33 nM) 1.32% | inhibition of SARS-CoV-2 cytopathic effect ([3]; 100 nM) -0.77% | inhibition of SARS-CoV-2 cytopathic effect ([3]; 833.33 nM) 0.99% | inhibition of SARS-CoV-2 cytopathic effect ([3]; 10000 nM) 0.19%

O=C(O)Cc1ccc(OCCNC[C@H](O)c2ccccc2)cc1
inactive: inhibition of SARS-CoV-2 cytopathic effect ([3]; 1 nM) 2.57% | inhibition of SARS-CoV-2 cytopathic effect ([3]; 8.33 nM) 3.11% | inhibition of SARS-CoV-2 cytopathic effect ([3]; 100 nM) 0.37% | inhibition of SARS-CoV-2 cytopathic effect ([3]; 833.33 nM) -0.56% | inhibition of SARS-CoV-2 cytopathic effect ([3]; 10000 nM) 1.01%

CCn1c(=O)c2c(nc(/C=C/c3ccc(OC)c(OC)c3)n2C)n(CC)c1=O [istradefylline]
inactive: inhibition of SARS-CoV-2 cytopathic effect ([3]; 1 nM) 1.05% | inhibition of SARS-CoV-2 cytopathic effect ([3]; 8.33 nM) -1.49% | inhibition of SARS-CoV-2 cytopathic effect ([3]; 100 nM) -0.91% | inhibition of SARS-CoV-2 cytopathic effect ([3]; 833.33 nM) -0.33% | inhibition of SARS-CoV-2 cytopathic effect ([3]; 10000 nM) 2.33%

NCCc1cc(O)c(O)cc1O [oxidopamine]
inactive: inhibition of SARS-CoV-2 cytopathic effect ([3]; 1 nM) -2.92% | inhibition of SARS-CoV-2 cytopathic effect ([3]; 8.33 nM) 0.45% | inhibition of SARS-CoV-2 cytopathic effect ([3]; 100 nM) -2.01% | inhibition of SARS-CoV-2 cytopathic effect ([3]; 833.33 nM) -2.87% | inhibition of SARS-CoV-2 cytopathic effect ([3]; 10000 nM) -3.37%

N=C(N)SCCc1ccc(OCc2ccc([N+](=O)[O-])cc2)cc1
inactive: inhibition of SARS-CoV-2 cytopathic effect ([3]; 1 nM) 1.92% | inhibition of SARS-CoV-2 cytopathic effect ([3]; 8.33 nM) -1.12% | inhibition of SARS-CoV-2 cytopathic effect ([3]; 100 nM) -0.47% | inhibition of SARS-CoV-2 cytopathic effect ([3]; 833.33 nM) -2.92% | inhibition of SARS-CoV-2 cytopathic effect ([3]; 10000 nM) -4.41%

COc1cc2c(c(OC)c1OC)-c1c(cc3c(c1OC)OCO3)C[C@H](C)[C@@](C)(O)C2 [schisandrol-B]
inactive: inhibition of SARS-CoV-2 cytopathic effect ([3]; 1 nM) 3.78% | inhibition of SARS-CoV-2 cytopathic effect ([3]; 8.33 nM) 3.17% | inhibition of SARS-CoV-2 cytopathic effect ([3]; 100 nM) 2.65% | inhibition of SARS-CoV-2 cytopathic effect ([3]; 833.33 nM) 2.33% | inhibition of SARS-CoV-2 cytopathic effect ([3]; 10000 nM) 1.68%

CC(=O)Nc1nc2c(Oc3cc(-c4ccc(C(F)(F)F)cc4)ncn3)cccc2s1
inactive: inhibition of SARS-CoV-2 cytopathic effect ([3]; 1 nM) 1.07% | inhibition of SARS-CoV-2 cytopathic effect ([3]; 8.33 nM) 0.66% | inhibition of SARS-CoV-2 cytopathic effect ([3]; 100 nM) 2.03% | inhibition of SARS-CoV-2 cytopathic effect ([3]; 833.33 nM) 2.31% | inhibition of SARS-CoV-2 cytopathic effect ([3]; 10000 nM) 1.83%

O=C(c1c(F)ccc(NS(=O)(=O)N2CC[C@@H](F)C2)c1F)c1c[nH]c2ncc(-c3cnc(C4CC4)nc3)cc12
inactive: inhibition of SARS-CoV-2 cytopathic effect ([3]; 1 nM) 3.26% | inhibition of SARS-CoV-2 cytopathic effect ([3]; 8.33 nM) -1.73% | inhibition of SARS-CoV-2 cytopathic effect ([3]; 100 nM) -2.71% | inhibition of SARS-CoV-2 cytopathic effect ([3]; 833.33 nM) -1.89% | inhibition of SARS-CoV-2 cytopathic effect ([3]; 10000 nM) -5.07%

CCOc1c2c(c(OCC)c3ccccc13)C(=O)N(c1ccc(CC(=O)NS(=O)(=O)c3ccccc3)cc1)C2
inactive: inhibition of SARS-CoV-2 cytopathic effect ([3]; 1 nM) 2.87% | inhibition of SARS-CoV-2 cytopathic effect ([3]; 8.33 nM) 0.35% | inhibition of SARS-CoV-2 cytopathic effect ([3]; 100 nM) 0.73% | inhibition of SARS-CoV-2 cytopathic effect ([3]; 833.33 nM) -1.03% | inhibition of SARS-CoV-2 cytopathic effect ([3]; 10000 nM) 0.05%
